# Source: PubChem BioAssay (National Center for Advancing Translational Sciences (NCATS))
# In the library only some 15% were active in any assay of this set; here they are far more common.
# ELG1 repair inh: qHTS screen for small molecules that inhibit ELG1-dependent DNA repair in human embryonic kidney (HEK293T) cells expressing luciferase-tagged ELG1; HEK293T ELG1-luciferase reporter, luminescence, 16 h; DNA damage induced by 5-fluorouridine; Potency, µM (series often up to 46.1 µM), without a hit: top-dose activity change, negative = inhibition, most hits filed as inhibitors; hit rate 2.3% among 330,000; AID 504467, 2011; also: nearly all actives have a fitted effect of over 55% in size
#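 Cells (2,000 per well) received 5-fluorouridine plus test compound or DMSO and were incubated 16 hr at 37 °C, 5% CO2. Luciferase activity was read by luminescence 30 min after ONE-Glo addition; signal suppression marked inhibition of damage-induced ELG1 function.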
# TDP1 cell CPT: qHTS for Inhibitors of human tyrosyl-DNA phosphodiesterase 1 (TDP1): qHTS in cells in presence of CPT; chicken DT40 Tdp1-/-;hTDP1 cells + 20 nM CPT, ATP luminescence, 48 h; Potency, µM (highest dose often 46.2 µM), without a hit: at the top dose activity change, negative = growth inhibition, usual class: inhibitors; hit rate 12% among 420,000; AID 686979, 2013; also: nearly all actives have a fitted effect of over 55% in size
#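 Chicken DT40 Tdp1-/- cells complemented with human TDP1, 400 cells/well, exposed to compounds plus 20 nM camptothecin for at least 48 h at 37 C; viability read as ATP content by CellTiter-Glo luminescence.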
# 12-LOX inh: Primary qHTS assay for inhibitors of human arachidonate 12S-lipoxygenase (ALOX12): Round 2. Polyunsaturated fatty acid lipoxygenase ALOX12 (Homo sapiens), P18054. purified 12hLO, xylenol orange hydroperoxide absorbance. Potency, µM (top dose mostly 108 µM), for inactives: at the highest dose activity change, negative = inhibition, actives largely listed as inhibitors. hit rate 1.1% among 580,000. AID 1671190, 2021
# Target sequence (P18054 whole entry, looked up): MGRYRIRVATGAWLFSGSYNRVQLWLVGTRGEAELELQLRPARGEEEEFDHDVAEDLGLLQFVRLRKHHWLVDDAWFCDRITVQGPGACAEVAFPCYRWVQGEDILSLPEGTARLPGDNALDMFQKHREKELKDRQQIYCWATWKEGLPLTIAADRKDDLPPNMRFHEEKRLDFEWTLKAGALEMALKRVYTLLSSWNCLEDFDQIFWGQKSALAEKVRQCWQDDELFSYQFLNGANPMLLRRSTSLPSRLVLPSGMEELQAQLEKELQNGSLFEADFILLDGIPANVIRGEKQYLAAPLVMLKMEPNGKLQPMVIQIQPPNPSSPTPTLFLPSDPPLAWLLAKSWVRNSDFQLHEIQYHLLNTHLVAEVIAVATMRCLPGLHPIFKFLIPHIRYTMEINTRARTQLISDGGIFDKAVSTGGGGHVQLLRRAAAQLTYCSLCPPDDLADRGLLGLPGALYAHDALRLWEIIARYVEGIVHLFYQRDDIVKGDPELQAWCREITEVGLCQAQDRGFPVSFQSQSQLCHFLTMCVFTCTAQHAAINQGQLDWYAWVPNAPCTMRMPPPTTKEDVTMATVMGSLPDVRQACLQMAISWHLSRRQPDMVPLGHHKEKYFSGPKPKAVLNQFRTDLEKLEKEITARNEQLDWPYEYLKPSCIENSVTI
#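 Purified human 12hLO (150 nM final) in 25 mM Hepes, 0.01% Triton X-100, pH 7.0 was preincubated 15 min at room temperature with compound. Then 40 uM arachidonic acid was added, 30 min. Hydroperoxide was read by Fe-XO absorbance ratio 573/405 nm.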
# VP16 counter: VP16 counterscreen qHTS for inhibitors of ROR gamma transcriptional activity. Potency, µM (doses to about 53.6 µM), for inactives: top-dose activity, negative = inhibition, hits mostly inhibitors. Drosophila S2 Gal4-VP16 UAS-luciferase, luminescence, 20 h. hit rate 3.5% among 310,000;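 also: Gal4-VP16 expression switched on by copper sulfate through the metallothionein promoter; nearly all actives have a fitted effect of over 50% in size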
# DT40 TDP1 no CPT: qHTS for Inhibitors of human tyrosyl-DNA phosphodiesterase 1 (TDP1): qHTS in cells in absence of CPT | DT40 Tdp1-/- hTDP1 cells, no CPT, ATP luminescence, 48 h | Potency, µM (titrated, usually from 46.2 µM), without a hit: top-dose activity change, negative = growth inhibition, usual class: inhibitors | hit rate 15% among 420,000; also: nearly all actives have a fitted effect of over 55% in size
#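 A cellular qHTS used chicken DT40 cells lacking endogenous Tdp1 but carrying stably transfected human TDP1. Compounds were applied without camptothecin, and cell growth kinetics were judged by ATP-dependent luminescence after ≥48 hr.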
# RORg inh: qHTS for inhibitors of ROR gamma transcriptional activity; Drosophila S2 Gal4-RORgamma UAS-luciferase reporter, 20 h; Potency, µM (highest dose often 53.6 µM), for inactives: at the highest dose activity change, negative = inhibition, hits mostly inhibitors; hit rate 5.4% among 310,000; AID 2551, 2010; also: nearly all actives have a fitted effect of over 60% in size
#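 Drosophila Schneider cells stably carrying a metallothionein-driven Gal4 DBD–ROR gamma fusion and a UAS-Photinus luciferase reporter were exposed to compound for 1 hr, then induced with copper sulfate (700 uM final) for 20 hr at ambient temperature before luminescence reading.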
# Starred values were filed as active, the others as inactive; ? = inconclusive; / = not tested or not shown; [ ] = another dose, or the depositor's remark. Calls follow the shape of the dose curve; as a rule, active = well fitted curve in the direction sought with a large enough effect; inconclusive = small, poorly fitted or top-dose-only effect, or another doubt; inactive = no such curve, though single readings can be large; an effect the other way counts as inactive or inconclusive. % is scaled to controls: 0 for no effect and ±100 for the full control effect; potency is read from the fitted curve at half-maximal effect.
SMILES,ELG1 repair inh,TDP1 cell CPT,12-LOX inh,VP16 counter,DT40 TDP1 no CPT,RORg inh
CCOC(=O)c1ccccc1NC(=O)CSc1c(CC(C)C)cnc2c1c(=O)n(C)c(=O)n2C,/,/,-1%,/,/,/
CCOc1ccc(NC(=S)NC(=O)c2c(Cl)cnn2CC)c([N+](=O)[O-])c1,1%,4%,1%,?,-4%,7.9µM*
COc1ccc(C)cc1NC(=O)CSc1nc(=O)n(Cc2ccccn2)c2c1CCC2,/,?,-10%,/,21µM*,/
CC[N+](C)(C)c1ccc(/C=C/c2ccncc2)cc1,/,0.71µM*,/,/,0.63µM*,/
O=C(CC1C=CCC1)NCCc1ccccn1 (centres undefined),/,/,31%,/,/,/
COC(=O)N/N=C/c1ccc(-c2ccc(Cl)cc2Cl)o1,0%,3%,41%,-7%,-9%,21%
CCn1nc(C(=O)Nc2cccc(C(=O)Nc3ccncc3)c2)c2ccccc2c1=O,/,/,1%,/,/,/
COc1cccc(C2=NN(C(=O)c3ccco3)C(O)(C(F)(F)F)C2)c1 (centres undefined),?,-3%,18%,?,?,5.6µM*
O=C(Nc1ccccc1)NC1CCN(Cc2ccccc2)CC1,-5%,-13%,-4%,6%,-1%,3%
NC(=O)c1nn(CC(=O)NCc2ccc(F)cc2)c(=O)c2ccccc12,/,/,4%,/,/,/
CC(=O)C1=C(OC(=O)c2ccccc2)c2ccccc2S(=O)(=O)N1C(C)C,/,/,49%,/,/,/
CCCN1C(=O)Cc2ccccc2C1C(=O)O (centres undefined),/,/,44%,/,/,/
CCN(Cc1ccncc1)Cc1nc(Cc2ccccc2Cl)no1,?,?,2%,-13%,13µM*,-2%
COc1ccc(C2CC(c3cccs3)=NN2C(=O)c2ccc(Br)o2)cc1 (centres undefined),2%,23µM*,?,-8%,?,15%
CCC(C(=O)Nc1ccc(C(C)C)cc1)n1cnc2ccccc2c1=O (centres undefined),/,/,45%,/,/,/
Cc1ccc(NC(=O)CSc2ncc(S(=O)(=O)c3ccc(C(C)C)cc3)c(=O)[nH]2)cc1C,/,/,45µM*,/,/,/
COCCNc1nc(=S)[nH]c2cc(OC)c(OC)cc12,?,-19%,?,-4%,1%,-19%
COc1ccccc1C/C(N)=N/OC(=O)/C=C/c1ccccc1,13%,?,2%,-26%,-4%,5.6µM*
CN1C[C@@H]2C[C@H]1CN2c1cc2c(cc1F)c(=O)c(C(=O)O)cn2C1CC1,/,6.7µM*,-7%[12.5 µM],-4%,6.7µM*,-23%[10 µM]
CCCn1cnc2cc(NC(=O)c3cc(OC)c(OC)c(OC)c3)ccc21,/,?,-6%,/,?,/
COc1ccc(-c2nc(C3CN(C(=O)NCc4ccccc4)C3)no2)cc1,/,/,46%,/,/,/
S=C(NCc1ccc(Cl)cc1)NCc1ccc(Cl)c(Cl)c1,/,/,-106%,/,/,/
O=C(CCc1ccccc1)c1ccc2c(c1)OCCCO2,?,-9%,0%,2%,-2%,0%
CCCCC[C@H](O)/C=C/[C@H]1CCC(=O)[C@@H]1CCCCCCC(=O)N1CCCCC1CO (some centres undefined),?,23µM*,1%,-9%,15µM*,0%
Cc1cccc(Nc2nc(C)c(C(=O)Nc3ccccc3)s2)c1,/,/,13µM*,/,/,/
